Laboratory results as given in PubChem BioAssay (Tox21).
“And” between values parts separate entries of the source, which are not always exact repeats. Equal entries are not always repeated. A number with no mark means an inactive call. Results filed as inconclusive are left out. A call without a number means that no potency is given here. The source made the active and inactive calls. Unless noted, the call rests on the fitted dose curve; in most records, active means well fitted curve in the direction sought with a large enough effect in the repeat runs; inconclusive means weak or mixed curves; inactive means no such curve, though single readings can be large; an effect the other way counts as inactive or inconclusive.

Legend:
[1] = molecular target: Acetylcholinesterase (Homo sapiens) (UniProt P22303); assay: Acetylcholinesterase (AChE) small molecule antagonists: enzyme-based qHTS assay with human liver microsomes (AID 1347399; calls by dose curve; further: nearly all actives have a fitted effect of over 60% in size); settings: Potency: qHTS inhibition
Acetylcholinesterase (Homo sapiens), sequence (P22303 whole entry, looked up): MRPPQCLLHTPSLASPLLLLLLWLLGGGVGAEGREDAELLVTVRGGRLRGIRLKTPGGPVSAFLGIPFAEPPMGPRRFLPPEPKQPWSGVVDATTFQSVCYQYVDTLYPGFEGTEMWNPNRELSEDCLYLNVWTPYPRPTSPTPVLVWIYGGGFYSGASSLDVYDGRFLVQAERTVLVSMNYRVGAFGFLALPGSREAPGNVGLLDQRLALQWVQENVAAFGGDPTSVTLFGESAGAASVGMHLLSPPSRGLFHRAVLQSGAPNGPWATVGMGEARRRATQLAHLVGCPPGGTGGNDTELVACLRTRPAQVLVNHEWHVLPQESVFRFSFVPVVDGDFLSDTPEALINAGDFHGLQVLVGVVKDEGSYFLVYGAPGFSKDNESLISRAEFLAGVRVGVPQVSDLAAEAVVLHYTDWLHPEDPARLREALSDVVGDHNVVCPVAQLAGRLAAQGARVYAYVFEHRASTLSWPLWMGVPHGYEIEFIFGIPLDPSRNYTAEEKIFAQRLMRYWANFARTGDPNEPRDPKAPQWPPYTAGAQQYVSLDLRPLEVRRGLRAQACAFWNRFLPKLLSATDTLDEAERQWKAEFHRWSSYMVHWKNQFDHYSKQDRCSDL
Method in brief: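 Recombinant human AChE (50 mU/mL in the enzyme mix) and human liver microsomes (0.25 mg/mL final) were preincubated with compound and NADPH (0.25 mg/mL final) for 30 min at 37 C. Acetylthiocholine/DTNB was then added; thiocholine was read colorimetrically after 10 min at room temperature.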

[2] = molecular target: Cytochrome P450 2D6 (Homo sapiens) (UniProt P10635); assay: Cytochrome P450 Family 2 Subfamily D Member 6 (CYP2D6) small molecule antagonists: luciferase reporter qHTS assay (AID 1671196); further: nearly all actives have a fitted effect of over 50% in size
Cytochrome P450 2D6 (Homo sapiens), sequence (P10635 whole entry, looked up): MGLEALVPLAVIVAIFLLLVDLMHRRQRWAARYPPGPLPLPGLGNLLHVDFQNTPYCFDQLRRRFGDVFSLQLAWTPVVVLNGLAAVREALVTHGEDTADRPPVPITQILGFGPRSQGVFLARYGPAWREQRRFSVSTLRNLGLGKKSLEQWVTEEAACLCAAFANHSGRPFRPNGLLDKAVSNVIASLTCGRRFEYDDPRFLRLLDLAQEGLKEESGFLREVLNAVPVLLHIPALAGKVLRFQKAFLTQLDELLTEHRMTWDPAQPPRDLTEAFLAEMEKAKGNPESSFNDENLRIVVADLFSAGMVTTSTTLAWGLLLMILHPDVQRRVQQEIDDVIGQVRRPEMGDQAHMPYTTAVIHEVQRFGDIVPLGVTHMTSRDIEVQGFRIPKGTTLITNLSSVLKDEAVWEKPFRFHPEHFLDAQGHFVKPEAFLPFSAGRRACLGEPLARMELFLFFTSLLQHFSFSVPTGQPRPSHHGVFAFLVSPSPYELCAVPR
Method in brief: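 Test chemicals meet CYP2D6 plus proluciferin substrate (10 min, RT); NADPH regenerating solution then drives turnover for 1 h. Detection reagent halts the reaction; luminescence measured after 20 min.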

[3] = molecular target: Cytochrome P450 2C19 (Homo sapiens) (UniProt P33261); assay: Cytochrome P450 Family 2 Subfamily C Member 19 (CYP2C19) small molecule antagonists: luciferase reporter qHTS assay (AID 1671197); further: nearly all actives have a fitted effect of over 65% in size
Cytochrome P450 2C19 (Homo sapiens), sequence (P33261 whole entry, looked up): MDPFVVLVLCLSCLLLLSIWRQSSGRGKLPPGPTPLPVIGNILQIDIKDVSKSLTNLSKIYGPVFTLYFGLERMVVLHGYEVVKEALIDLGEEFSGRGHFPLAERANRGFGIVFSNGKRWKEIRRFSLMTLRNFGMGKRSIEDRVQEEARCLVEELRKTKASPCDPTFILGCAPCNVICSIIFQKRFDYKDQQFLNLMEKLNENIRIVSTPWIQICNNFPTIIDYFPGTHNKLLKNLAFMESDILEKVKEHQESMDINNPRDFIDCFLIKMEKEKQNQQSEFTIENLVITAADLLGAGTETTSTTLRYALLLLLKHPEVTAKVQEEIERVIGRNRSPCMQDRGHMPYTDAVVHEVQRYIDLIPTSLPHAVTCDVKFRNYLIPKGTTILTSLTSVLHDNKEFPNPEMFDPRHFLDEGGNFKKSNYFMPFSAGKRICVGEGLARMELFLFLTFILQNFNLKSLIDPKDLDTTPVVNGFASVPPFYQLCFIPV
Method in brief: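 CYP2C19 P450-Glo, 1536-well qHTS. Cpd + enzyme/proluciferin substrate 10 min RT; + NADPH regen, 37C 1 h; stop with luciferin detection reagent, 20 min RT, luminescence (RLU). Pos ctrl ketoconazole.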

[4] = molecular target: Cytochrome P450 2C9 (Homo sapiens) (UniProt P11712); assay: Cytochrome P450 Family 2 Subfamily C Member 9 (CYP2C9) small molecule antagonists: luciferase reporter qHTS assay (AID 1671198); further: nearly all actives have a fitted effect of over 50% in size
Cytochrome P450 2C9 (Homo sapiens), sequence (P11712 whole entry, looked up): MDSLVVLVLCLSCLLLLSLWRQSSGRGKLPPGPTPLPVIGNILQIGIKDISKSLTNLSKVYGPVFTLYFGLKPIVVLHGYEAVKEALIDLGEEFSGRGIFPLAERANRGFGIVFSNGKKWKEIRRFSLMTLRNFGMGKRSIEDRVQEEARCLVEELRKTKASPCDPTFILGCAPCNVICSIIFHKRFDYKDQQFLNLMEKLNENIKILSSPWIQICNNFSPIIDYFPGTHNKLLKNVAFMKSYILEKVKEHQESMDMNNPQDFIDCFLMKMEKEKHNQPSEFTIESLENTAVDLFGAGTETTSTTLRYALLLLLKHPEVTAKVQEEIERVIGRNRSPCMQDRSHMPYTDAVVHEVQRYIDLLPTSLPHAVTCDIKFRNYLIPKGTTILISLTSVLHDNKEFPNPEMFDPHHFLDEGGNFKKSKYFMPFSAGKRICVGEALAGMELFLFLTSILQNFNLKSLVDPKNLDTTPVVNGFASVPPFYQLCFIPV
Method in brief: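 CYP2C9 activity was measured with a P450-Glo proluciferin substrate. Enzyme–substrate mix was held with compound for 10 min at room temperature, then NADPH regeneration solution was added for 1 h at 37C. Luciferin product was read as luminescence.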

[5] = molecular target: Voltage-gated inwardly rectifying potassium channel KCNH2 (Homo sapiens) (UniProt Q12809); assay: Human Ether-a-go-go-Related Gene (hERG) channel small molecule antagonists: fluorescence cell-based qHTS assay (AID 1671200); further: nearly all actives have a fitted effect of over 50% in size
Voltage-gated inwardly rectifying potassium channel KCNH2 (Homo sapiens), sequence (Q12809 whole entry, looked up): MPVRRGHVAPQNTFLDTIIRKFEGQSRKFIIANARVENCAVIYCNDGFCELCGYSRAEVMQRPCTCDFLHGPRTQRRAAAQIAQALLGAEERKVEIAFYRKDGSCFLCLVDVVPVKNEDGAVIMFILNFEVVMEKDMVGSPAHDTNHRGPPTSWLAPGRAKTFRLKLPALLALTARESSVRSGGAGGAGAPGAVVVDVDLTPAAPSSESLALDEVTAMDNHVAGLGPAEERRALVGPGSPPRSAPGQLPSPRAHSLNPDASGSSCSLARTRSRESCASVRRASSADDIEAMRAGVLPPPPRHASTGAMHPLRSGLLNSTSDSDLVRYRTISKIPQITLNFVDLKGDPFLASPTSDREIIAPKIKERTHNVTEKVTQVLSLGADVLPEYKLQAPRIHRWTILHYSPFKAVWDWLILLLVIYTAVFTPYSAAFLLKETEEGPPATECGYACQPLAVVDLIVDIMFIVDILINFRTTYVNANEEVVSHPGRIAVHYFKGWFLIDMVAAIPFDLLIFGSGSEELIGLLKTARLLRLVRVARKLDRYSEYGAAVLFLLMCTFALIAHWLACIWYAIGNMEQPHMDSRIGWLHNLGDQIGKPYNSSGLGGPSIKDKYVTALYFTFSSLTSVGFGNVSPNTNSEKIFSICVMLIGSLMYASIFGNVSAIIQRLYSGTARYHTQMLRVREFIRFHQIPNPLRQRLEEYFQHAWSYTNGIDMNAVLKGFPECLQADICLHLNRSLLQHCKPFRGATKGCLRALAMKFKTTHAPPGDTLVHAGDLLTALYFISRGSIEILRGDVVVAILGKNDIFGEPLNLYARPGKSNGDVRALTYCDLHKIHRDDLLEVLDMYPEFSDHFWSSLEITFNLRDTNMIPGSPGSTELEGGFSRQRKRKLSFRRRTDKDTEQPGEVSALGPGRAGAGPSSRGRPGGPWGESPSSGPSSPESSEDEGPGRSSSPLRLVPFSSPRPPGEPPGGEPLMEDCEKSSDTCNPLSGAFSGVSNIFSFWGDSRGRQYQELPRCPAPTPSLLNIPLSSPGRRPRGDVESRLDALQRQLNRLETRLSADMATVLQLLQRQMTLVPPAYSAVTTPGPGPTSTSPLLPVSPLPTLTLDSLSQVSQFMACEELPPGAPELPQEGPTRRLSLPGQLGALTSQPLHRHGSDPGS
Method in brief: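 Thallium flux as potassium surrogate: FluxOR II dye loaded 1 h at room temperature into hERG-expressing U2OS cells, then stimulus buffer added after 10 min. Kinetic 480 nm excitation/540 nm emission read, 2 min.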

[6] = molecular target: Cytochrome P450 3A4 (Homo sapiens) (UniProt P08684); assay: Cytochrome P450 Family 3 Subfamily A Member 4 (CYP3A4) small molecule antagonists: luciferase reporter qHTS assay (AID 1671201); further: nearly all actives have a fitted effect of over 50% in size
Cytochrome P450 3A4 (Homo sapiens), sequence (P08684 whole entry, looked up): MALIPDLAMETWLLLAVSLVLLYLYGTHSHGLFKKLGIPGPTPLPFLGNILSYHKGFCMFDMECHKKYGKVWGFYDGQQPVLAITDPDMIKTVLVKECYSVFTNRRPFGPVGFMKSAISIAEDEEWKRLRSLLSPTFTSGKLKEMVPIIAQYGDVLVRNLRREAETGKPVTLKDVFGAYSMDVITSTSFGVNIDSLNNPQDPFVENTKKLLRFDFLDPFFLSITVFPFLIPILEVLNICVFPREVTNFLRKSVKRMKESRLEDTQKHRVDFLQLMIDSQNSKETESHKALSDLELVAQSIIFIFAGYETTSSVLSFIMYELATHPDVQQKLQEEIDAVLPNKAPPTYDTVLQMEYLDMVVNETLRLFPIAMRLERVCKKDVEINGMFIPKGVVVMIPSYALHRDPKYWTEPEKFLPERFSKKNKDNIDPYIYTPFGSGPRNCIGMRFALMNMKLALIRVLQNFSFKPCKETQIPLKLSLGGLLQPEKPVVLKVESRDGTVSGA
Method in brief: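 Recombinant human CYP3A4 converts a proluciferin substrate to luciferin over 1 h at room temperature after NADPH regeneration solution is added (compound preincubated 10 min); detection reagent stops reaction, luminescence read 20 min later as relative units.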

[7] = molecular target: Cytochrome P450 1A2 (Homo sapiens) (UniProt P05177); assay: Cytochrome P450 Family 1 Subfamily A Member 2 (CYP1A2) small molecule antagonists: luciferase reporter qHTS assay (AID 1671199); further: nearly all actives have a fitted effect of over 50% in size
Cytochrome P450 1A2 (Homo sapiens), sequence (P05177 whole entry, looked up): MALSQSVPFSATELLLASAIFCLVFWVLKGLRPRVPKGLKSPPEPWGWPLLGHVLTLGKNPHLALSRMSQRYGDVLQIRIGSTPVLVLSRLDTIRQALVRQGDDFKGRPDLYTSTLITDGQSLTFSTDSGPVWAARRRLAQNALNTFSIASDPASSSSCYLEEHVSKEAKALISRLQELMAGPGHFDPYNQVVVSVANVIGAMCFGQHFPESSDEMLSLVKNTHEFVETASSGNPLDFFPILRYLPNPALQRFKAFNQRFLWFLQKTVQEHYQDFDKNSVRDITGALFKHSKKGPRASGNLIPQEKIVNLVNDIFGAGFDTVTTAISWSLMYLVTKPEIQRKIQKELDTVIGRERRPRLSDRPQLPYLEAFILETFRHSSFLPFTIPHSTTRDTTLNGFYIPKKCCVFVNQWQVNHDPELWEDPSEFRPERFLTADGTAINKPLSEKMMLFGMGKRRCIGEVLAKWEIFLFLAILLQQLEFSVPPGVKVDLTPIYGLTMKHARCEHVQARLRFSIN
Method in brief: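 Steps: enzyme-substrate mix dispensed; test compounds and furafylline control pinned in; 10 min room temperature; NADPH regeneration solution added, 1 h; reaction stopped with luciferin detection reagent; luminescence read after 20 min.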
Potency means the concentration at half of the fitted maximal effect.

Row | SMILES | Potency [1] | Potency [2] | Potency [3] | Potency [4] | Potency [5] | Potency [6] | Potency [7]
1 | ClC1=C(Cl)C2(Cl)C3C(Cl)C=CC3C1(Cl)C2(Cl)Cl (configuration not stated) | inactive | inactive | 8.98 µM (active) and 20 µM (active) | 35.6 µM (active) | 21.9 µM (active) | 5.05 µM (active) and 11.2 µM (active) | –
2 | CC(C)(C)OO | inactive | inactive | inactive | inactive | inactive | inactive | –
3 | CC(C)OC(=O)C(O)(c1ccc(Cl)cc1)c1ccc(Cl)cc1 | inactive | 31.7 µM (active) | 2 µM (active) | 8.94 µM (active) | 21.9 µM (active) | inactive | –
4 | CN(C)CCc1c[nH]c2cccc(O)c12 | inactive | 7.03 µM (active) | 19.8 µM (active) | 7.89 µM (active) | inactive | – | –
5 | N#CSCSC#N | inactive | inactive | 72.6 µM (active) | 32.4 µM (active) and 35.2 µM (active) | 56.2 µM (active) and 43.2 µM (active) | inactive | 23 µM (active) and 28 µM (active)
6 | CCOP(=S)(OCC)OC(Cl)C(Cl)(Cl)Cl (configuration not stated) | 28.3 µM (active) | inactive | 39.9 µM (active) | 3.99 µM (active) | – | 3.99 µM (active) | 35.6 µM (active)
7 | CN(C)CCc1c[nH]c2ccc(O)cc12 | inactive | 17.4 µM (active) | inactive | 24.6 µM (active) | inactive | inactive | –
8 | CCC(C)c1cc([N+](=O)[O-])cc([N+](=O)[O-])c1OC(=O)C=C(C)C (configuration not stated) | inactive | inactive | 35.6 µM (active) | 35.6 µM (active) | – | inactive | 35.6 µM (active)
9 | O=C(CCl)C(Cl)Cl | inactive | 40.3 µM (active) | 56.9 µM (active) | 40.3 µM (active) | inactive | inactive | –
10 | CC(=O)O[C@H]1CC[C@@]2(C)C(=CC[C@@H]3[C@@H]2CC[C@]2(C)C(=O)CC[C@@H]32)C1 | inactive | inactive | 31.7 µM (active) | 31.7 µM (active) | 49 µM (active) | inactive | –
11 | c1ccc2c(c1)[nH]c1cnccc12 | inactive | 7.11 µM (active) | 31.8 µM (active) | 31.8 µM (active) | inactive | 31.8 µM (active) | –
12 | C[C@]12Cc3nonc3C[C@@H]1CC[C@@H]1[C@@H]2CC[C@@]2(C)[C@H]1CC[C@]2(C)O | inactive | inactive | 17.4 µM (active) | 24.5 µM (active) | inactive | – | –
13 | CCCCCCCCCC[N+](C)(C)CCCCCCCCCC | inactive | 1 µM (active) | 35.6 µM (active) | 39.9 µM (active) | – | 56.4 µM (active) | 39.9 µM (active)
14 | CN(C)C1CSSSC1 | inactive | 39.9 µM (active) | 35.6 µM (active) | 28.3 µM (active) | inactive | inactive | 63.3 µM (active)
15 | ClC1=C(Cl)[C@]2(Cl)[C@@H]3[C@@H](Cl)[C@@H](Cl)C[C@@H]3[C@@]1(Cl)C2(Cl)Cl | inactive | inactive | inactive | inactive | inactive | inactive | –
16 | CCCCCCCCCCCCCC[P+](CCCCCC)(CCCCCC)CCCCCC (tested in a mixture with another compound) | inactive | 1.26 µM (active) | 20 µM (active) | 22.5 µM (active) | 0.692 µM (active) | 5.03 µM (active) | 22.5 µM (active)
17 | C1CCC2CCCCC2C1 (configuration not stated) | inactive | inactive | inactive | inactive | inactive | inactive | inactive
18 | CCCN(CCC)c1c([N+](=O)[O-])cc(S(N)(=O)=O)cc1[N+](=O)[O-] | inactive | 62.7 µM (active) | 37.9 µM (active) | 5.12 µM (active) | – | 21.3 µM (active) | 51.2 µM (active)
19 | Clc1ccc(C(c2ccccc2Cl)C(Cl)(Cl)Cl)cc1 (configuration not stated) | inactive | inactive | 637 nM (active) and 234 nM (active) | 22.6 µM (active) and 10.4 µM (active) | – | inactive | inactive
20 | Cc1cc(SCc2sc(-c3ccc(C(F)(F)F)c(F)c3)nc2C)ccc1OCC(=O)O | inactive | inactive | inactive | 35.6 µM (active) | inactive | inactive | –
21 | CC(C)(COCC1CO1)COCC1CO1 (configuration not stated) | inactive | inactive | 79.6 µM (active) | inactive | inactive | inactive | inactive
22 | CC(C)OC(=S)S | inactive | inactive | inactive | 31.7 µM (active) | inactive | inactive | –
23 | N#CCCSCCC#N | inactive | inactive | inactive | inactive | inactive | inactive | –
24 | CCN | inactive | inactive | inactive | inactive | inactive | inactive | –
